Source: PubChem BioAssay (Broad Institute)
HSF-1 act: increases HSF-1 driven luciferase reporter signal; AID 504408; NIH3T3-HGL HSF-1 luciferase reporter, MG132, 8 h; 100% = twice DMSO control signal; activation, % at 9 µM; actives 1.7% (n = 300,000);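 active = mean replicate activation of at least 50% with a set share of replicates each reaching 50%; inconclusive = only one of those two conditions met; inactive = mean below 50% and too few replicates reaching it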;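 also: 0% = median of the neutral control wells and 100% = twice that signal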
esBAF inh: blocks esBAF chromatin remodeling in mouse ES cells; Bmi1-luciferase knock-in reporter, 24 h; 100% = twice the neutral-well signal; reporter increase, % at 12.5 µM; actives 2% (n = 350,000); AID 602393; in the data active = activation above about 40%; inconclusive = no clear call, values can overlap the other calls;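 also: 0% = median of the plate's neutral control wells and 100% = double that signal; a rise in the Bmi1 reporter signal indicates esBAF inhibition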
HSF1 inh: HSF1 inhibition; NIH3T3-HGL HSE-luciferase, MG132-induced, luminescence 8 h; stronger effect = lower value; activity change, negative = inhibition, % at 7.5 µM (by protocol); actives 0.77% (n = 300,000); AID 2098;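 active = more than half of replicate wells show activity change below -50%, luminescence cut by over half; inconclusive = some wells, but at most half, below -50%; inactive = no replicate well below -50%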;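 also: luciferase reports HSF-1 transcriptional activity via heat shock element; 0% = median of DMSO wells and -100% = zero luminescence signal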
MITF TRPM1 HTS: activators of MITF-driven TRPM1 promoter activity in SK-MEL-5 cells; actives 0.75% (n = 300,000); activation, % at 12.5 µM; SK-MEL-5 TRPM1-promoter luciferase, 24 h; % of positive control, neutral wells = 0; AID 588334;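 active = mean activation of at least 80% with every replicate also reaching 80%; inconclusive = mean reaches 80% but some replicate falls short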;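 also: 0% = neutral control wells and 100% = parthenolide positive control wells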
Wnt act: activators of Wnt/beta-catenin signaling; Wnt/beta-catenin reporter cell assay, activator, plate reader; activation, % at 9.35 µM; actives 1.2% (n = 300,000); AID 743398; in the data active = activation above about 30%, passing the limit was not always enough; inconclusive = no clear call, values can overlap the other calls;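 also: 0% = neutral control wells and 100% = positive control wells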
An asterisk follows results filed as active; ? = inconclusive; . = no result given. Compounds with a hit are over-represented: about 3.9% of the library has one in this group of screens.

SMILES | HSF-1 act | esBAF inh | HSF1 inh | MITF TRPM1 HTS | Wnt act
Cc1cccc(C(=O)CC(=O)c2cc(Cl)ccc2O)c1 | 24 | 64* | 11 | -34 | .
Cc1ccc(-c2nc3c(c(=O)[nH]c(=O)n3Cc3ccccc3)n2C)o1 | . | . | . | 2 | -2
COc1cccc(N(C(=O)Cc2cccs2)C(C(=O)NC2CCCC2)c2ccncc2)c1 (stereo unspecified) | 15 | 52* | 8 | 13 | 7
O=C(Nc1nnc(CCc2ccccc2)s1)c1ccccc1 | 51* | 15 | 17 | . | 3
CCOC(=O)C1CCN(C(=O)c2cc3cc(C)ccc3[nH]2)CC1 | 10 | 19 | 15 | . | 34*
O=C(CCS(=O)(=O)c1cccc2nsnc12)NC1CCCCC1 | -7 | 3 | -10 | 14 | .
COCCCN1C(=O)/C(=C\c2ccc3c(c2)OCO3)C(C(=O)OC)=C1C | -2 | . | -7 | 13 | 0
CC(=O)Nc1ccc(Nc2nc(-c3cc4ccccc4oc3=O)cs2)cc1 | -3 | 90* | 17 | . | 0
O=S(=O)(Nc1cccc2cccnc12)c1ccc(S(=O)(=O)N2CCCC2)cc1 | 189* | -3 | 157 | -15 | .
Cc1noc(C)c1NC(=O)Nc1ccc2c(c1)CC(=O)N([C@@H](C)CO)C[C@@H](C)[C@H](CN(C)S(=O)(=O)c1cn(C)cn1)O2 | . | 3 | . | . | .
COc1cc(C)cc(C(=O)C=Cc2ccccc2)c1O | . | 8 | . | 29 | -7
CN(C)CCNc1nc2sc3c(c2c(=O)n1-c1ccccc1)CCCCC3 | 50* | . | 14 | . | -6
O=C(COc1ccc(Cl)cc1)Nc1ncc([N+](=O)[O-])s1 | 78* | . | 45 | 15 | 38*
C/C(=N\Nc1ccc([N+](=O)[O-])cc1)c1ccco1 | 55* | 50 | 15 | ? | .
C[C@@H]1CN([C@@H](C)CO)C(=O)c2cc(C#Cc3ccccc3F)cnc2O[C@H]1CN(C)C(=O)C1CC1 | . | 18 | . | . | .
CCCNC(=O)C[C@@H]1CC[C@@H]2[C@@H](COc3ccc(NC(=O)c4cccc(Cl)c4)cc3C(=O)N2C)O1 | . | -5 | . | . | .
ON=C1c2ccccc2-c2ccccc21 | 57* | 6 | 20 | 3 | 1
CN1CCN(/N=C/c2ccc(N(C)c3ccccc3)cc2)CC1 | 8 | -4 | 0 | -1 | -1
O=C(CC1Sc2ccccc2NC1=O)c1ccc(Br)cc1 (stereo unspecified) | 70* | . | 32 | ? | 5
COc1ccccc1CNC(=O)C[C@@H]1CC[C@H](NC(=O)CC2CC2)[C@H](CO)O1 | . | 3 | . | . | .
CCC(CO)Nc1ccn2nc(-c3cccs3)cc2n1 (stereo unspecified) | . | 55* | . | . | 2
Clc1ccc(Cl)c(-c2nc(-c3ccncc3)no2)c1 | 0 | 39 | 7 | . | 8
O=C(OCc1c(-c2ccccc2)ncc2ccccc12)N1CCOCC1 | . | 57* | . | 101* | 37*
C[C@@H]1CN([C@@H](C)CO)C(=O)c2ccccc2-c2ccccc2CO[C@@H]1CN(C)C(=O)CCC(F)(F)F | . | 2 | . | . | .
c1ccc(CNn2nnc3ccccc32)cc1 | . | . | . | . | 0
SMILES | HSF-1 act | esBAF inh | HSF1 inh | MITF TRPM1 HTS | Wnt act
Oc1cccc(Oc2ncc(C(F)(F)F)cc2Cl)c1 | 18 | . | 2 | 15 | 64*
Cc1ccc(SCc2cn3c(C)csc3n2)cc1 | 91* | 7 | 57 | 84* | 1
CN(C)c1cccc(C(=O)OCCNC(=O)c2cccc(S(=O)(=O)N3CCOCC3)c2)c1 | 59* | 3 | 28 | -1 | 2
O=C(Oc1ccc(/C=N/NC(=O)c2ccccc2F)cc1)c1ccccc1 | 2 | 47* | 1 | 47 | 13
C[C@@H]1CCCCO[C@H](CN(C)C(=O)Nc2ccc(F)cc2)[C@H](C)CN([C@H](C)CO)C(=O)c2cc(NC(=O)C3CCCCC3)ccc2O1 | . | 1 | . | . | .
Cc1c(Cl)cccc1NC(=O)c1ccco1 | -21 | 6 | 4 | . | 2
Cc1c(C(=O)Nc2ccccc2F)sc2ncn(CC(=O)N3CCOCC3)c(=O)c12 | -7 | 42* | -1 | 1 | -2
CCCc1cn(CC[C@H]2CC[C@H](NS(=O)(=O)c3ccccc3Cl)[C@H](CO)O2)nn1 | . | 1 | . | . | .
C/C(=N/OC(=O)c1ccccc1Br)c1ccc(C)cc1 | 49 | 64* | 34 | 44 | 1
CSc1ccc(/C=N/NC(=O)c2sccc2C)cc1 | 62* | . | 41 | 27 | 12
CCC(=O)Nc1ccc2c(c1)ncn2-c1ccc(C)cc1 | 53* | 49* | 26 | 80 | -4
CC1(C)CC(=O)C2=C(C1)Nc1cc3c(cc1C2c1ccc2c(c1)OCO2)OCO3 (stereo unspecified) | 62* | 13 | 29 | 9 | 1
Clc1cccc(Cl)c1CSc1nnc2ccccn12 | 22 | . | 19 | 6 | 4
COc1ccc(S(=O)(=O)N(C)C[C@H]2Oc3c(NC(=O)c4cc(C)nn4C)cccc3C(=O)N([C@@H](C)CO)C[C@@H]2C)cc1 | . | 7 | . | . | .
Cc1ccc(S(=O)(=O)Nc2cccc3c2O[C@@H](CN(C)Cc2ccncc2)[C@H](C)CN([C@@H](C)CO)C3=O)cc1 | . | 5 | . | . | .
O=C(CCC(=O)c1cccs1)c1cccs1 | 55* | 13 | 30 | . | 14
Cc1ccc(-c2nc3ncccc3o2)cc1NC(=O)C(C)C | -8 | -3 | -6 | . | 1
Clc1ccc(-c2nnc(-c3ccc4ccccc4c3)o2)cc1 | . | ? | . | 28 | -2
C[C@@H]1CN([C@H](C)CO)C(=O)Cc2cc(N(C)C)ccc2O[C@@H]1CN(C)C(=O)NC1CCCCC1 | . | -2 | . | . | .
Cc1ccccc1-c1nc(-c2cccnc2)no1 | 43 | 9 | 27 | . | 48*
CCc1ccc(NC(=O)c2cnc3n(c2=O)CCS3)cc1 | 30 | 61* | 18 | 34 | 10
O=C(COc1ccc(Cl)cc1Cl)Nc1cccnc1 | 22 | . | 2 | 94* | ?
CNC[C@H]1Oc2c(NC(=O)c3cc(C)nn3C)cccc2C(=O)N([C@@H](C)CO)C[C@H]1C | . | 0 | . | . | .
COc1ccc2[nH]c(=O)c(CN(C(=O)COc3ccccc3)C(C)C)cc2c1 | 64* | -4 | 34 | -9 | .
O=C(O)CCc1ccc(-c2ccccc2)n1Cc1ccco1 | 1 | . | -2 | -3 | -6
SMILES | HSF-1 act | esBAF inh | HSF1 inh | MITF TRPM1 HTS | Wnt act
CCC1(C)Cc2nc3[nH]c(=S)n(-c4ccccc4)c(=O)c3cc2CO1 (stereo unspecified) | 18 | 1 | -4 | -4 | -5
COc1ccc(OCCOCCN2CCc3ccccc3C2)cc1 | -7 | 0 | -3 | . | -6
O=C(NCc1cccnc1)c1c[nH]c2cc3c(cc2c1=O)OCCO3 | -33 | 62* | -33 | . | .
CCOC(=O)/C=C(/C)N1N=C(c2ccc(OC)cc2)CC1c1cccc([N+](=O)[O-])c1 (stereo unspecified) | 59* | 55* | 26 | -3 | 26
CCC1([N+](=O)[O-])COC(C=Cc2ccccc2)OC1 (stereo unspecified) | . | 54* | . | 21 | -7
Oc1ccc(CN2CCCCC2)c2cccnc12 | -56 | -14 | ? | -33 | -1
